# AMA1 RON2 block: qHTS for Inhibitors of AMA1-RON; Towards Development of Antimalarial Drug Lead: Primary Screen. AlphaScreen AMA1-biotinylated RON2 peptide binding. Potency, µM (top dose mostly 58.2 µM), most hits filed as inhibitors. Plasmodium falciparum AMA1 (3D7) - RON2 peptide interaction. hit rate 0.2% among 360,000. AID 720542, 2013; further: nearly all actives have a fitted effect of over 45% in size
#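 AMA1 (3D7) with his tag at 25 nM final met compounds first, then biotinylated RON2 peptide at 25 nM; detection used donor plus acceptor beads, 10 µg/mL apiece, read by AlphaScreen after 30 min at room temperature.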
# LmPK inhibitor: qHTS Assay for Inhibitors of Leishmania Mexicana Pyruvate Kinase (LmPK). AID 1721, 2009. hit rate 0.37% among 290,000. Potency, µM (titrated, usually from 57.5 µM), usual class: inhibitors. purified LmPK, Kinase-Glo ATP luminescence, 1 h
# Target sequence (Q27686 whole entry, looked up): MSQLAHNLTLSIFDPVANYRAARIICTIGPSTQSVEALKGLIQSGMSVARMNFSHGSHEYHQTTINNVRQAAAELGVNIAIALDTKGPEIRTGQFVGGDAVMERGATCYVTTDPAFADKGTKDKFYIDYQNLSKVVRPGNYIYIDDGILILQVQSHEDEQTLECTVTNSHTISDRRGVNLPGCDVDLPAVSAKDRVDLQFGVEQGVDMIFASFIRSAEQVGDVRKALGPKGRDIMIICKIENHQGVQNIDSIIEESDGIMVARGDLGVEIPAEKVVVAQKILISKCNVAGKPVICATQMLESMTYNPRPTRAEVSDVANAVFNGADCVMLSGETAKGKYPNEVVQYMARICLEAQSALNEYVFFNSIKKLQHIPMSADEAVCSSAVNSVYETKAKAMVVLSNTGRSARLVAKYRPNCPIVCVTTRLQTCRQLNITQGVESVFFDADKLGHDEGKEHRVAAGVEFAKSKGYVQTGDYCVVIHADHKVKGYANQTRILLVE
#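 qHTS format; LmPK 0.1 nM; substrates PEP 0.5 mM and ADP 0.1 mM. One-hour room-temperature incubation, then coupled luciferase luminescence; 0.5 nM enzyme wells mark activation.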
# RE007 growth inh: qHTS Assay for Inhibitors of the HIV-1 protein Vpr; S. pombe RE007 Vpr strain, BacTiter-Glo ATP luminescence, 24 h; Potency, µM (highest dose often 92.2 µM), hits mostly inhibitors; hit rate 0.21% among 360,000; AID 651644, 2012; active means well fitted falling curve with a large enough effect; inconclusive means small, poorly fitted or top-dose-only effect; inactive means no such curve, though single readings can be large or run the other way; further: nearly all actives have a fitted effect of over 50% in size
#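 Fission yeast strain RE007, carrying one chromosomally integrated HIV-1 vpr copy, was seeded at OD 0.01 in PMG+AL medium with 23 nL pinned compound. After 24 h at 30 °C and 99% humidity, viability was read by BacTiter-Glo luminescence.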
# Tb PYK inh: qHTS of Trypanosoma Brucei Inhibitors | TbPYK enzyme, Kinase-Glo Plus ATP luminescence, 45 min | Potency, µM (titrated, usually from 76.8 µM), most hits filed as inhibitors | hit rate 0.12% among 410,000; further: nearly all actives have a fitted effect of over 50% in size
#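 In this concentration-response screen, enzyme-free wells defined baseline while DMSO plates tracked drift. Each reaction combined TbPYK, substrate, compound and 130 uM ADP for 45 min at room temperature. Kinase-Glo Plus luminescence gave the signal.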
# Sm TGR inh: qHTS Assay for the Inhibitors of Schistosoma Mansoni Peroxiredoxins. purified TGR, DTNB reduction, TNB absorbance 405 nm. Potency, µM (series often up to 114 µM), actives largely listed as inhibitors. hit rate 3% among 360,000. AID 485364, 2010; further: nearly all actives have a fitted effect of over 60% in size
#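 First, TGR (20 nM dispensed) and NADPH were mixed with compound. Second, a 15 min room-temperature incubation followed. Third, further NADPH and then DTNB were added to start the reaction. Finally, TNB absorbance was monitored kinetically.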
# A number is an active result; 0 = inactive; ? = inconclusive; - = no result shown; [ ] = dose if it differs, or a comment. A selection: hits, their analogues and other compounds. The true share with any hit is near 3.2%. Unless noted, the call rests on the fitted dose curve; in most records, active means well fitted curve in the direction sought with a large enough effect; inconclusive means small, poorly fitted or top-dose-only effect, or another doubt; inactive means no such curve, though single readings can be large; an effect the other way counts as inactive or inconclusive.
SMILES,AMA1 RON2 block,LmPK inhibitor,RE007 growth inh,Tb PYK inh,Sm TGR inh
O=C(O)CSC1CC(=O)N(c2ccc(Cl)c(Cl)c2)C1=O (stereo not drawn),0,0,11µM,0,18µM
O=C(/C=C/c1ccco1)NCC1OCCc2ccccc21 (stereo not drawn),0,0,0,?,0.5µM
Cc1ccccc1Oc1cc(-n2ncc(Cl)c(Cl)c2=O)ncn1,0,0,?,0,2µM
Oc1ccc(-c2n[nH]c(=S)n2Cc2ccco2)cc1,0,11.2µM,0,?,0
Cc1ccc(O)c(NC(=O)c2noc(C(C)C)c2[N+](=O)[O-])c1,0,0,0,0,35µM
Cc1oc(-c2ccc(Cl)cc2)nc1CS(=O)CC(=O)NCc1ccc(Cl)cc1 (stereo not drawn),-,-,-,0,?
O=C(CN1C(=O)CC(c2ccco2)Sc2ccccc21)Nc1ccc(Br)cc1 (stereo not drawn),-,-,-,0,0
CC(=O)C1=C(C)OC(N)=C(C#N)C1c1ccncc1 (stereo not drawn),0,0,0,0,0
C/C(=N\NC(=S)NC(C)C)c1ccco1,0,0,0,0,3.98µM
Cc1cc(Cl)ccc1OCC(=O)N(Cc1sccc1C)C1CCS(=O)(=O)C1 (stereo not drawn),-,-,-,0,0
CN(C)S(=O)(=O)c1cccc(NC(=S)NCCCn2ccnc2)c1,0,0,0,0,50µM
O=C1C(=Cc2ccco2)C(=O)c2ccccc21,0,?,0,0,0
CCCCNc1nc2c(S(=O)(=O)c3ccc(Br)cc3)nnn2c2ccsc12,-,-,-,0,0
COc1cc(OC)c(C2CC(=O)N3CN(c4ccccc4)CSC3=C2C#N)cc1OC (stereo not drawn),0,0,0,8.9µM,10µM
COc1ccccc1CCNC(=O)Cn1ccc2cc(S(=O)(=O)N3CCCCC3)ccc21,-,-,-,0,0
O=C(O)CCC(=O)CCC(=O)c1ccccc1,0,0,0,0,44.7µM
Cc1ccc(C2CC(=O)N3CN(c4ccc(Br)cc4)CSC3=C2C#N)o1 (stereo not drawn),0,0,0,?,28µM
Clc1nc(CN2CCCCC2)nc2sc3c(c12)CCCC3,0,0,0,0,20µM
CCCN1CCN(CCCNC(=O)c2ccc3c(c2)sc2nc(-c4ccc(C)cc4)cn23)CC1,-,-,-,0,0
COc1ccc(OC)c(C2=NOC(C(=O)NCc3ccco3)C2)c1 (stereo not drawn),0,0,0,0,35.5µM
COc1ccc(NCc2cc3cc4c(cc3n(CC(=O)Nc3ccc(C)c(C)c3)c2=O)OCO4)cc1,-,-,-,0,0
CC1(C)Cc2nc3oc4c(NCc5ccccc5)ncnc4c3cc2CO1,0,0,0,0,0
CC#CCC(C)[C@H](O)/C=C/C1[C@H](O)C[C@@H]2C/C(=C\CCCC(=O)O)C[C@H]12 (stereo partly drawn),-,-,-,0,-
CCOC(=O)c1cccc(Nc2c3c(nc4ccccc24)CCC3)c1,-,-,-,0,0
O=c1cc(C(F)(F)F)[nH]c(=S)n1-c1ccccc1,0,0,0,?,22µM
SMILES,AMA1 RON2 block,LmPK inhibitor,RE007 growth inh,Tb PYK inh,Sm TGR inh
COCCn1c(C)cc(O)c(C(c2cccc(F)c2)N2CCN(c3ccccc3)CC2)c1=O (stereo not drawn),-,-,-,0,7.9µM
O=C(CC1Sc2ncnn2C1=O)Nc1ccc(Br)cc1 (stereo not drawn),0,0,?,0,1µM
O=C1Nc2ccccc2C1Cc1ccc(Br)cc1 (stereo not drawn),-,-,-,0,0
COCCNC(=O)c1ccccc1NC(=O)c1nsc2ccccc12,-,-,-,0,0
On1ccccc1=S,0,-,4.47µM,?,0
CC[n+]1c(/C=C/C=C/N(C(C)=O)c2ccccc2)sc2ccccc21,0,0,0,0,40µM
Cn1c(SCC(=O)N/N=C/C=C\c2ccco2)nc2ccccc21,?,0,0,0,22µM
Cc1ccc(N2C(=O)CCSC23C(=O)N(Cc2ccc(F)cc2)c2ccccc23)cc1 (stereo not drawn),-,-,-,0[15.4 µM],0

# Screening results deposited in PubChem BioAssay by National Center for Advancing Translational Sciences (NCATS).
